Assay outcomes: PubChem, several laboratories
tim23-1 inh – growth inhibitors of tim23-1 mutant yeast; S. cerevisiae tim23-1 growth, BacTiter-Glo luminescence, 24 h; inhibition, % at 20 µM; actives 1.3% (n = 330,000); AID 463212;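 active means growth inhibition of the mutant yeast at or above 50%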;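 further: temperature-sensitive mutant grown at 25 °C; plate controls were DMSO-treated mutant yeast for no effect and medium wells lacking yeast for full effect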
tim10-1 inh – inhibits growth of tim10-1 mutant yeast; S. cerevisiae tim10-1 ts strain growth, BacTiter-Glo, 24 h; inhibition, % at 20 µM; actives 2.2% (n = 330,000); AID 463190;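 active means inhibition of at least 40%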;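 further: mutant grown at 25 °C; 0% = DMSO wells with yeast and 100% = wells holding no yeast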
V-ATPase pHluor – alters yeast V-ATPase proton transport. AID 504577. S. cerevisiae, pHLuorin cytosolic pH fluorescence. response, % at 10 µM. actives 0.37% (n = 350,000); in the data active means response mostly above about 7.3%, no sharp cut-off; inactive means mostly below about 5.4%; further: actives read high
PfHsp90 set2 – inhibits growth of yeast expressing Plasmodium falciparum Hsp90; AID 504621; inhibition, % at 9.4 µM; actives 0.32% (n = 310,000); S. cerevisiae expressing PfHsp90, BacTiter-Glo ATP, 48 h; yeast lacking PDR1 and PDR3 efflux regulators;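 active means every replicate shows inhibition above about 80%, whatever the replicate mean, limit read from the data; inconclusive means mean inhibition reaches the set limit but some replicate falls short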;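 further: 0% = DMSO neutral controls and 100% = 20 µM radicicol positive controls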
SKKanGAS inh – SKKanGAS growth inhibition; S. pyogenes SKKanGAS, kanamycin growth, BacTiter-Glo, 6 h; inhibition, % at 7.5 µM; actives 1.3% (n = 300,000);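 active means mean replicate score, as percent of positive control median, at least 50; inconclusive means mean below 50 but one replicate at or above 50; inactive means mean and every replicate below 50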;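 further: strain carries kanamycin resistance gene driven by streptokinase promoter and grows in 40 µg/ml kanamycin; loss of luminescence reflects streptokinase promoter inhibition or plain growth inhibition; 0% = median of DMSO wells and 100% = positive control at its reference dose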
TIM10 inh – inhibits growth of TIM10 yeast strain; actives 1.4% (n = 330,000); S. cerevisiae TIM10 strain growth, BacTiter-Glo luminescence, 24 h; inhibition, % at 10 µM;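 active means inhibition of 40% or more at the single tested concentration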;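 further: wild-type TIM10 isogenic control strain grown at permissive 25 °C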
TIM10 conf – TIM10 yeast growth inhibition, confirmed. shares compounds with TIM10 inh. S. cerevisiae tim10 strain growth, BacTiter-Glo luminescence, 24 h. inhibition, % at 10 µM. actives 63% (n = 4,600). AID 463215;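 active means inhibition of yeast growth at or above a set limit in either of two replicates at 10 µM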;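 further: this counterscreen used the strain with wild-type TIM10; 0% = yeast with DMSO and 100% = medium wells lacking yeast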
* = called active by the depositor; ? = inconclusive; . = not tested or not shown. The list is not random: actives were taken first. Their share in the collection is about 4.6%.

SMILES	tim23-1 inh	tim10-1 inh	V-ATPase pHluor	PfHsp90 set2	SKKanGAS inh	TIM10 inh	TIM10 conf
COc1cc(NC(=O)c2ccccc2)cc(OC)c1	43	23	3	-4	6	68*	46*
c1ccc(SCCOCCn2cncn2)cc1	2	13	4	10	-3	-14	.
Cn1c(SCC(=O)N/N=C/c2ccc([N+](=O)[O-])s2)nnc1-c1ccccc1	43	28	2	?	8	71*	82*
COc1cccc(/C=N/NC(=O)c2cnccn2)c1O	34	0	6	-20	5	95*	12
Cc1ccc(S(=O)(=O)N2CCc3ccccc3C2CN2C(=O)c3ccccc3C2=O)cc1 (stereo not drawn)	30	23	-3	1	1	43*	29
COc1ccc(C(=O)NC(=S)Nc2ccc(CN3CCOCC3)cc2)cc1OC	18	10	-1	.	13	15	.
N/C(=N\OC(=O)c1ccccc1)c1ccncc1	4	-8	-2	2	-4	4	.
CC(=O)Nc1ccc(O)c(-c2nc3ccccc3s2)c1	28	3	-2	4	-17	46*	-2
Nn1c(SCc2ccc(Br)cc2)nnc1-c1ccccn1	41	16	1	20	-11	46*	60*
COCCn1c(C)cc(C(=O)COc2ncnc3ccc(Br)cc23)c1C	19	11	-1	24	-2	43*	22
Cc1ccccc1-c1cc(C(=O)NCC2CC2)nn1CC1CC(c2cccc([N+](=O)[O-])c2)=NO1 (stereo not drawn)	30	30	1	5	.	18	.
COc1ccc2cc3cc(C(=O)N4CCN(C5CCCCC5)CC4)oc3nc2c1	28	23	2	15	-15	64*	46*
NNc1nc(Nc2ccc([N+](=O)[O-])cc2)nc(N2CCCCCC2)n1	42	33	2	-10	82*	97*	25
N#CCc1cc2ccc3cccc4ccc(c1)c2c34	18	14	-2	-3	-10	18	.
Cc1ccc(/C=N/n2cnc3sc4c(c3c2=O)CCCC4)o1	17	13	-2	-2	-5	7	.
Cc1ccc(-c2cc3cccc[n+]3cc2-c2ccc(C)cc2)cc1	38	39	0	1	-4	51*	53*
COc1ccc(OC)c(S(=O)(=O)N/N=C\c2cn(CC(N)=O)c3ccccc23)c1	-1	-4	6	-1	2	5	.
Cn1cc(/C=C2\SC(=O)N(c3ccc(O)cc3)C2=O)c2ccccc21	33	29	-8	-5	27	44*	38*
CCOc1ccc(C(=O)NCC(=O)NCC(c2cccs2)N2CCOCC2)cc1 (stereo not drawn)	-2	-2	2	-1	-6	4	.
O=C(Nc1ccc(C2CC2(Cl)Cl)cc1)c1ccccc1Br (stereo not drawn)	42	32	0	9	-1	41*	19
O=C(/C=C/c1ccccc1)Nc1ccc(C(=O)N2CCCCC2)cc1	17	34	-2	21	1	48*	26
Cn1c(SCC(=O)N(Cc2ccccc2)C(C)(C)C)nc2ccccc21	49	33	2	-16	-3	40*	24
CC(=O)Nc1cccc(Oc2ncnc3scc(-c4ccccc4)c23)c1	43	25	2	4	1	48*	15
COc1ccc(-n2nc(C(=O)NCC(=O)NC3CCCCC3)c3ccccc3c2=O)cc1	33	13	-2	18	7	-9	.
Cc1cc2ncn(/N=C/c3ccc([N+](=O)[O-])o3)c2cc1C	0	40	1	-130	-12	57*	56*
SMILES	tim23-1 inh	tim10-1 inh	V-ATPase pHluor	PfHsp90 set2	SKKanGAS inh	TIM10 inh	TIM10 conf
O=C(NCc1ccccc1)C(c1cccnc1)N(C(=O)c1csnn1)c1ccccc1 (stereo not drawn)	0	-10	0	15	1	-14	.
CNc1nc2ccccc2n1/N=C/c1cccc(OC)c1OC	50	30	-1	.	-11	48*	29
CCn1c(=O)n(CC)c2cc(N3CCCC3)c(NC(=O)c3cc(Cl)ccc3OC)cc21	27	35	6	-30	46	13	.
CC(C)c1ccc([N+](=O)[O-])cc1S(=O)(=O)N1CCN(C)CC1	14	9	3	32	-1	-3	.
CC(=O)Cc1nsc(NC(=O)c2cccc(F)c2)n1	27	27	-3	.	2	50*	-4
CCCCCCC(=O)NNC(=O)c1c(O)c2ccccc2n(CCC)c1=O	4	3	-3	.	92*	46*	-12
CCc1ccc(NC(=O)CC2C(=O)N(c3cccc(C)c3)C(=O)N2C2CC2)cc1 (stereo not drawn)	19	20	-3	-20	3	12	.
Cc1nc(CCNS(=O)(=O)c2cccnc2)cs1	6	7	0	-3	-19	-1	.
CCOC(=O)Nc1cccc(OCC(=O)Nc2ccccc2OC)c1	46	34	5	-15	-6	42*	15
COC(=O)c1cc(NC(=O)c2cccc(F)c2)cc(C(=O)OC)c1	33	2	0	10	-8	48*	31*
O=C(N/N=C/c1ccc(-c2cccc(C(F)(F)F)c2)o1)c1cccc(F)c1	27	5	-1	15	-1	45*	39*
O=C(O)/C=C/c1cn(-c2ccccc2)nc1-c1ccccc1	16	15	1	-7	0	1	.
C[C@@H]1CN([C@@H](C)CO)C(=O)c2cc(Br)cnc2O[C@H]1CN(C)C(=O)Cc1cccnc1	.	.	1	.	.	.	.
CCCCc1nc2cc(C(=O)N(C)C3CCOCC3)ccc2o1	-4	0	2	9	3	-5	.
O=C(Nc1ccc2c3c(cccc13)CC2)c1ccccc1	.	.	0	.	.	.	.
CCN(CC(=O)Nc1ccccc1C(F)(F)F)C(=O)c1ccccc1OCc1ccc(F)cc1	.	.	-1	17	.	.	.
Cc1ccc(-n2ncc3c2CC(C)(C)CC3NC(=O)CCCN2CCCCC2=O)cc1 (stereo not drawn)	-7	2	7	3	-5	-9	.
COc1cccc(CCNC(=O)CCc2nnc(-c3cc(C)oc3C)o2)c1	0	8	1	58	-2	-2	.
CC(=O)c1c(C)[nH]c(C(=O)OC(C)C(=O)NC2CCCCC2)c1C (stereo not drawn)	.	.	-1	.	.	.	.
O=C(Oc1ccc(-c2csnn2)cc1)c1cccs1	-10	-4	4	-23	1	-7	.
O=C(Nc1nc2ccccc2s1)c1c(F)cccc1Cl	28	5	5	-42	1	12	.
